Assay results from PubChem BioAssay (NCI).
About 83,000 compounds went through this panel and 20% of them were active in at least one assay; those are over-represented in the sample as a whole.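 Growth was measured after 48 h exposure to one concentration of compound in 96-well plates. Values under 10 count as active.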 A number with no mark means an inactive call. The source made the active and inactive calls.

Key:
Assay in all cases: NCI-60 one-dose screen, 48 h (100 = growth as untreated, 0 = no growth, -100 = all killed)
Details in all cases: 10 µM unless noted
SK-MEL-2 melanoma = test system: SK-MEL-2 melanoma
EKVX NSCLC = test system: EKVX NSCLC
SN12C renal = test system: SN12C renal
UO-31 renal = test system: UO-31 renal
TK-10 renal = test system: TK-10 renal
ACHN renal = test system: ACHN renal
CAKI-1 renal = test system: CAKI-1 renal
A498 renal = test system: A498 renal
CCRF-CEM leukemia = test system: CCRF-CEM leukemia
MOLT-4 leukemia = test system: MOLT-4 leukemia
SR leukemia = test system: SR leukemia
RPMI-8226 leukemia = test system: RPMI-8226 leukemia
OVCAR-8 ovarian = test system: OVCAR-8 ovarian
OVCAR-5 ovarian = test system: OVCAR-5 ovarian
OVCAR-4 ovarian = test system: OVCAR-4 ovarian
SK-OV-3 ovarian = test system: SK-OV-3 ovarian
IGROV1 ovarian = test system: IGROV1 ovarian
OVCAR-3 ovarian = test system: OVCAR-3 ovarian
HS 578T breast = test system: HS 578T breast
NCI/ADR-RES ovarian = test system: NCI/ADR-RES ovarian

Row | SMILES | growth (SK-MEL-2 melanoma) | growth (EKVX NSCLC) | growth (SN12C renal) | growth (UO-31 renal) | growth (TK-10 renal) | growth (ACHN renal) | growth (CAKI-1 renal) | growth (A498 renal) | growth (CCRF-CEM leukemia) | growth (MOLT-4 leukemia) | growth (SR leukemia) | growth (RPMI-8226 leukemia) | growth (OVCAR-8 ovarian) | growth (OVCAR-5 ovarian) | growth (OVCAR-4 ovarian) | growth (SK-OV-3 ovarian) | growth (IGROV1 ovarian) | growth (OVCAR-3 ovarian) | growth (HS 578T breast) | growth (NCI/ADR-RES ovarian)
1 | C=C(C)[C@@H]1CC[C@]2(C(=O)O)CC[C@]3(C)[C@H](CC[C@@H]4[C@@]5(C)C/C(=C/c6ccccn6)C(=O)C(C)(C)[C@@H]5CC[C@]43C)[C@@H]12 | 68.5% | 33.3% | 41.1% | 35.8% | 60.8% | 35.9% | 26.8% | 61.7% | 21.8% | 29.4% | 29.1% | 13% | 32% | 82.4% | 36.2% | 70.4% | 51.6% | 40.8% | 63.6% | 37.4%
2 | CCC(=C(c1ccc(OCCN(C)C)cc1)c1ccc(OCCN(C)C)cc1)c1ccc(Cl)cc1 | -41.8% (active) | 7.78% (active) | -33.2% (active) | -71.9% (active) | 60.2% | -78.5% (active) | -53.6% (active) | -23.3% (active) | -50.8% (active) | -50.2% (active) | -43% (active) | -43.8% (active) | -21.5% (active) | -48.7% (active) | -20.1% (active) | 95.5% | -76.8% (active) | -34.8% (active) | -36.1% (active) | -25.7% (active)
3 | N/C(=N\C(N)=N\c1nc2ccccc2s1)c1ccc(Cl)cc1 | 96.8% | 59.8% | 61.1% | 73.1% | 132% | 62.1% | 65.1% | 74.7% | 57.9% | 74% | -8.26% (active) | 57% | 79.5% | 94.5% | 101% | 110% | 92% | 98.4% | 105% | 80.3%
4 | Cc1ccc2c(n1)C(=O)C(Cl)=C(Nc1ccc(C(=O)OC(C)(C)C)cc1)C2=O | 116% [9.25 µM] | 76.5% [9.25 µM] | 88% [9.25 µM] | 46.4% [9.25 µM] | 83.9% [9.25 µM] | -21.5% [9.25 µM] (active) | -34.8% [9.25 µM] (active) | 110% [9.25 µM] | -23.2% [9.25 µM] (active) | -6.96% [9.25 µM] (active) | -11.5% [9.25 µM] (active) | -0.459% [9.25 µM] (active) | 80.3% [9.25 µM] | 127% [9.25 µM] | 42.7% [9.25 µM] | 101% [9.25 µM] | 84.8% [9.25 µM] | 1.44% [9.25 µM] (active) | 101% [9.25 µM] | 84.9% [9.25 µM]
5 | N#Cc1c(-c2cccs2)cc(-c2cnccn2)nc1SCC(=O)N/N=C/c1ccncc1 | 121% | 99% | 110% | 88.4% | 128% | 109% | 95.9% | 116% | 103% | 117% | 93.6% | 103% | 103% | 114% | 111% | 109% | 104% | 117% | 109% | 108%
6 | CN1c2ccccc2Sc2cc(/C=N/Nc3ccnc4cc(Cl)ccc34)ccc21 | 98.3% | 94.2% | 95.7% | 84% | 115% | 109% | 103% | 131% | 56.2% | 82.4% | -1.36% (active) | 46.3% | 60.5% | 106% | 94% | 102% | 104% | 90.8% | 105% | 12.6%
7 | CN1CCN(c2ccc(Nc3nc(NCCNC(=O)c4ccc(F)cc4)c4sccc4n3)cc2)CC1 | 104% | 92.7% | 84.2% | 65.5% | 128% | 67.8% | 57.9% | 125% | 38.2% | 23.4% | 0.604% (active) | 32.1% | 77.4% | 85.3% | 61.1% | 125% | 87.7% | 86.2% | 75.6% | 88.5%
8 | C/C(CC1(O)C(=O)Nc2ccccc21)=N\O (stereo not given) | 102% | 87.9% | 98% | 84.9% | 104% | 92.5% | 83.5% | 70.6% | 99.7% | 95.4% | 100% | 100% | 101% | 99.2% | 95.1% | 108% | 97.9% | 106% | 97.4% | 95.9%
9 | COc1ccc(C(C)=C(c2ccc(OCCN3CCCCCC3)cc2)c2ccc(OCCN3CCCCCC3)cc2)cc1 | -65.2% (active) | 1.68% (active) | 0.944% (active) | -79.3% (active) | 27.1% | -57.8% (active) | -45.9% (active) | 27.9% | 0.672% (active) | -5.35% (active) | -12.1% (active) | -44.9% (active) | 0.8% (active) | 22.9% | -66.7% (active) | 72.9% | -67.9% (active) | -47.2% (active) | -52.1% (active) | -60% (active)
10 | CCCC/C(=C\c1ccc(O)c(O)c1)C(=O)NC(Cc1ccccc1)C(=O)C(=O)NCCc1ccc(OC)cc1 (stereo not given) | 98.8% | 83.3% | 95.3% | 93.4% | 107% | 96.2% | 96.5% | 85.7% | 97% | 85.4% | 105% | 89.7% | 97.2% | 99.3% | 92.7% | 105% | 96.8% | 93.7% | 91.8% | 101%
11 | O=C(Nc1ccc(N=Cc2c(O)[nH]c3ccccc23)cc1)Nc1ccc(S(=O)(=O)Nc2ncccn2)cc1 | 111% | 98.1% | 98.8% | 81.7% | 108% | 104% | 94.8% | 114% | 109% | 121% | 96.4% | 107% | 102% | 130% | 101% | 114% | 112% | 117% | 103% | 106%
12 | NC1[C@H]2CN(c3cnc(C(=O)Nc4cc(F)cc5cccnc45)cn3)C[C@@H]12 (stereo not given in full) | 92.5% | 82.1% | 69.8% | 44.6% | 87.7% | 32.5% | 49.9% | 75.4% | 30% | 18.1% | 8.36% (active) | 68.9% | 87.7% | 77.3% | 17.4% | 93.2% | 29.4% | 2.08% (active) | 77.2% | 85.3%
13 | COc1ccc2sc(NC(=O)CCCCCCNC(=O)C(O)(O)C(F)(F)F)nc2c1 | -17.5% (active) | 23.3% | 10.5% | -13.7% (active) | -12.4% (active) | -26.8% (active) | -16.3% (active) | -35.2% (active) | 24.6% | 13% | 12.5% | 14.6% | 2.54% (active) | -0.588% (active) | 27.7% | -26.6% (active) | 0.233% (active) | -23.9% (active) | 19.1% | 5.2% (active)
14 | Cc1ccc(C)c(NC2=C(Cl)C(=O)c3nc(C)ccc3C2=O)c1 | -36.2% (active) | 1.21% (active) | -81.7% (active) | -81.4% (active) | 147% | -96.3% (active) | 57% | 83.8% | 0.186% (active) | -11% (active) | 1.99% (active) | -41.9% (active) | 9.92% (active) | -71.8% (active) | -96% (active) | 93% | -66.8% (active) | -97.4% (active) | -24.8% (active) | -6.86% (active)
15 | Cc1nc(N)sc1-c1csc(Nc2ccc(C(F)(F)F)cc2)n1 | 8.77% (active) | 27% | 29.2% | 21.1% | 35% | 13% | 33.9% | 82.4% | 21.3% | 18.3% | 18.9% | 26.6% | 49.4% | 32.2% | 42.7% | 65.5% | 18.9% | 20.8% | 32.4% | 27.3%
